Experimental findings from PubChem BioAssay (NCI) are described below.

The panel holds about 83,000 compounds, 20% with a hit somewhere; the sample as a whole holds those more often.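 Growth was measured after 48 h exposure to one concentration of compound in 96-well plates. Values under 10 count as active.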 Unmarked numbers belong to inactive results. The source made the active and inactive calls.

Among the test systems are NCI-H23 lung; NCI-H226 lung; NCI-H322M lung; HOP-62 NSCLC; NCI-H460 lung; HOP-92 NSCLC; NCI-H522 lung; A549/ATCC NSCLC; 786-0 renal; COLO 205 colon; DU-145 prostate; K-562 leukemia; MALME-3M melanoma; MDA-MB-231 breast; RXF 393 renal; SF-268 CNS; SF-295 CNS; SF-539 CNS; UACC-257 melanoma; M14 melanoma.
Common to all, as to assay: NCI-60 one-dose screen, 48 h (100 = growth as untreated, 0 = no growth, -100 = all killed)
Common to all, as to conditions: 10 µM unless noted

Take `COC(=O)C1=C(C(=O)Nc2cccnc2)C2OC1(C(Cc1ccccc1)Oc1ccccc1)C1OC21` (stereo not given): the growth in the experiment with NCI-H23 lung is 95.9%; in the experiment on NCI-H226 lung, 88.4%; in the experiment with NCI-H322M lung, 98.4%; in the experiment on HOP-62 NSCLC, 93%; in the experiment with NCI-H460 lung it was 103%; in the experiment with HOP-92 NSCLC, -74.2% (active). For the same compound, the growth is -48% (active) in the experiment on NCI-H522 lung; 88.8% with A549/ATCC NSCLC; 49.7% in the experiment with 786-0 renal; -46.9% (active) with COLO 205 colon; 72.8% with DU-145 prostate; -48.4% (active) with K-562 leukemia. Further, the growth in the experiment with MALME-3M melanoma was -74.7% (active); in the experiment with MDA-MB-231 breast it was 59.8%; in the experiment on RXF 393 renal, 59.1%; in the experiment on SF-268 CNS, 86.5%; in the experiment with SF-295 CNS, 100%; in the experiment with SF-539 CNS it was 72%. Moreover, the results for the growth in the experiment with UACC-257 melanoma and in the experiment on M14 melanoma were 79.1% and 11.7%, respectively.

With `CCC(CC)(N(CC(=O)O)CC(=O)O)C(CC)(CC)N(CC(=O)O)CC(=O)O`, the growth is 106% with NCI-H23 lung; 106% in the experiment with NCI-H226 lung; 122% in the experiment with NCI-H322M lung; 103% with HOP-62 NSCLC; 108% in the experiment on NCI-H460 lung; 95.6% in the experiment with HOP-92 NSCLC. Also, the growth in the experiment with NCI-H522 lung is 100%; in the experiment with A549/ATCC NSCLC, 91.3%; with 786-0 renal it was 109%; with COLO 205 colon, 113%; in the experiment with DU-145 prostate, 119%; in the experiment with K-562 leukemia, 101%. Moreover, the growth was 133% in the experiment with MALME-3M melanoma; 110% in the experiment with MDA-MB-231 breast; 120% with RXF 393 renal; 114% in the experiment on SF-268 CNS; 108% in the experiment on SF-295 CNS; 109% with SF-539 CNS. Also, the growth in the experiment on UACC-257 melanoma was 100%; in the experiment with M14 melanoma it was 106%.

As for `O=C(CCCCCCN1CC(=O)N2[C@@H](C3CCCCC3)c3[nH]c4ccccc4c3C[C@H]2C1=O)NO`, the growth with NCI-H23 lung was 72.2%; in the experiment on NCI-H226 lung, 97.1%; with NCI-H322M lung, 79%; in the experiment with HOP-62 NSCLC it was 65.9%; in the experiment on NCI-H460 lung, 61.1%; in the experiment on HOP-92 NSCLC, 59.1%. The growth with NCI-H522 lung is 39.9%; in the experiment on A549/ATCC NSCLC it was 86.5%; in the experiment with 786-0 renal, 88%; in the experiment with COLO 205 colon, 62.9%; with DU-145 prostate it was 80%; in the experiment with K-562 leukemia, 31.1%. In addition, the growth in the experiment with MALME-3M melanoma is 37.5%; in the experiment on MDA-MB-231 breast, 82.9%; in the experiment with RXF 393 renal, 65.2%; with SF-268 CNS, 106%; in the experiment on SF-295 CNS, 89.2%; in the experiment on SF-539 CNS it was 69.3%. The growth in the experiment with UACC-257 melanoma is 54.1%; in the experiment on M14 melanoma it was 63.8%.

Turning to `N#CC(C#N)N=Nc1ccc(Cl)cc1Cl`, the growth in the experiment with NCI-H23 lung is 86.2%; in the experiment on NCI-H226 lung it was 97.7%; with NCI-H322M lung it was 107%; with HOP-62 NSCLC, 80.7%; with NCI-H460 lung it was 105%; in the experiment on HOP-92 NSCLC, -26.5% (active). Also, the growth was 39.3% in the experiment with NCI-H522 lung; 105% in the experiment with A549/ATCC NSCLC; 91.2% in the experiment on 786-0 renal; 67.2% with COLO 205 colon; 80.8% in the experiment with DU-145 prostate; 40.7% in the experiment on K-562 leukemia. Also, the growth is 77.3% in the experiment with MALME-3M melanoma; 68.2% in the experiment with MDA-MB-231 breast; 116% in the experiment with RXF 393 renal; 103% in the experiment with SF-268 CNS; 100% in the experiment on SF-295 CNS; 74.7% in the experiment on SF-539 CNS. The growth with UACC-257 melanoma was 87.3%; with M14 melanoma, 81.8%.

Regarding `CNC(=O)c1cc(Oc2ccc3nc(NC(=O)Nc4ccc(Cl)c(Cl)c4)sc3c2)ccn1`, the growth in the experiment with NCI-H23 lung was 28.9%; in the experiment on NCI-H226 lung, 23.1%; in the experiment with NCI-H322M lung, 63.7%; in the experiment on HOP-62 NSCLC, 14.7%; in the experiment with NCI-H460 lung, 30.8%; with HOP-92 NSCLC, 64.4%. Further, the growth in the experiment on NCI-H522 lung is 48.4%; with A549/ATCC NSCLC, 10.9%; in the experiment on 786-0 renal it was 40.5%; with COLO 205 colon it was 80.8%; in the experiment on DU-145 prostate, 35.3%; in the experiment with K-562 leukemia, 62.5%. The growth with MALME-3M melanoma is -5.7% (active); with MDA-MB-231 breast, 39.5%; with RXF 393 renal, 88.6%; with SF-268 CNS, 11.9%; in the experiment on SF-295 CNS, -0.659% (active); with SF-539 CNS it was 22.5%. The growth with UACC-257 melanoma is 74.7%; in the experiment with M14 melanoma, 1.23% (active).

As to `Cn1c(=O)c2c(nc(NC3=NS(=O)(=O)c4ccccc43)n2Cc2ccccc2)n(C)c1=O`, the growth in the experiment with NCI-H23 lung is 92.5%; with NCI-H226 lung it was 88.5%; with NCI-H322M lung it was 101%; in the experiment with HOP-62 NSCLC, 93.4%; in the experiment on NCI-H460 lung it was 102%; in the experiment with HOP-92 NSCLC, 94%. Moreover, the growth in the experiment with NCI-H522 lung is 94.1%; with A549/ATCC NSCLC it was 102%; in the experiment on 786-0 renal, 101%; with COLO 205 colon, 120%; in the experiment with DU-145 prostate, 108%; in the experiment with K-562 leukemia it was 104%. Further, the growth is 109% in the experiment with MALME-3M melanoma; 90.4% in the experiment on MDA-MB-231 breast; 78.3% in the experiment with RXF 393 renal; 96.7% with SF-268 CNS; 103% in the experiment on SF-295 CNS; 100% in the experiment on SF-539 CNS. In addition, the growth in the experiment with UACC-257 melanoma was 109%; in the experiment on M14 melanoma, 106%.

Turning to `COC(=O)c1c2c(c(C)[n+]([O-])c1C)C(=O)C=CC2=O`, the growth in the experiment on NCI-H23 lung was -68.3% (active); in the experiment on NCI-H226 lung, -91.9% (active); in the experiment with NCI-H322M lung it was 2.39% (active); in the experiment with HOP-62 NSCLC, -65.4% (active); in the experiment with NCI-H460 lung, 2.35% (active); in the experiment with HOP-92 NSCLC, 45.8%. For the same compound, the growth was -70.1% (active) in the experiment with NCI-H522 lung; 15.8% in the experiment on A549/ATCC NSCLC; -29.9% (active) in the experiment with 786-0 renal; -78.5% (active) with COLO 205 colon; -78.6% (active) in the experiment on DU-145 prostate; 10.5% in the experiment with K-562 leukemia. Besides, the growth in the experiment on MALME-3M melanoma was -87.8% (active); with MDA-MB-231 breast, 0.888% (active); in the experiment on RXF 393 renal, -76.2% (active); with SF-268 CNS, -0.514% (active); in the experiment on SF-295 CNS, 19%; with SF-539 CNS it was -98.2% (active). The figures for the growth in the experiment on UACC-257 melanoma and with M14 melanoma were -80.8% (active) and -82.8% (active), respectively.

Take `COc1ccc(C/C(C)=C(\c2ccc(O)cc2)c2ccc(OCCN3CCCC3)cc2)cc1`: the growth in the experiment with NCI-H23 lung was 105%; in the experiment on NCI-H226 lung, 113%; in the experiment on NCI-H322M lung it was 99.2%; in the experiment with HOP-62 NSCLC, 102%; with NCI-H460 lung, 113%; with HOP-92 NSCLC, 104%. The growth in the experiment with NCI-H522 lung is 97.5%; with A549/ATCC NSCLC it was 98%; with 786-0 renal, 100%; with COLO 205 colon, 111%; with DU-145 prostate it was 104%; in the experiment with K-562 leukemia, 85.5%. Moreover, the growth is 94.1% in the experiment on MALME-3M melanoma; 104% with MDA-MB-231 breast; 136% in the experiment with RXF 393 renal; 107% in the experiment with SF-268 CNS; 102% in the experiment with SF-295 CNS; 99.9% in the experiment with SF-539 CNS. For the same compound, the growth is 99.1% in the experiment on UACC-257 melanoma and 95.2% in the experiment with M14 melanoma.
